According to patent publication US20210230599, “STEM-LOOP COMPOSITIONS AND METHODS FOR INHIBITING INTERLEUKIN-8” (VITRISA THERAPEUTICS, INC., published 2021):

target: Interleukin-8 (IL8, CXCL8), C-terminal His-tagged (Homo sapiens, UniProt P10145 SEQ:1-72); assay: competition; competition TR-FRET; G18A; settings: tags: C-terminal 6xHis (Sino Biological); ssRNA; 2'-F G, 2'-OMe A/C/U, 5' C6NH2, 3' idT
Description: To better understand the sequence requirements and to confirm the stem structures of members of the Aptamer 3 family as determined from sequence covariation analysis from both the primary and secondary (degenerate) selections, a series of variants which included mutations and deletions to the predicted stems were synthesized and screened (Table 24). Activity of each of these variants were tested using a time resolved competition TR-FRET assay in which the labeled parent Aptamer 3 was competed with increasing concentrations of unlabeled variants for binding to IL8 (FIG. 14). Briefly, 2-fold dilutions of thermally equilibrated aptamers were made in TR-FRET Buffer (50 mM MOPS, pH 7.4, 125 mM NaCl, 5 mM KCl, 50 μM CHAPS, 0.1 mg/mL BSA, 1 mM CaCl₂, and 1 mM MgCl₂). 5 μL of aptamer or control solution was added to 5 μl mix of 10 nM C-terminal His-tagged-IL8, 60 nM ALEXA FLUOR® 647-labeled Aptamer, and 5 nM anti-His-Eu (Perkin Elmer) in a black wall low volume 384 well plate (Greiner). For control, 5 μl of 1000-fold excess of unlabeled parent aptamer or 5 μl TR-FRET buffer alone was added to the mix of ALEXA FLUOR® 647-labeled aptamer, His-IL8, and anti-His-Eu. The plate was covered with a plate seal and subsequently incubated in the dark for 1 hour at room temperature. The plate was read on a Biotek CYTATION™ 5 plate reader. […]

Row | Sequence | binding signal
1 | UGAUGACGGUAGAUUACAGGUAGAGUGACCGCAUCU | ~5 fold worse than Aptamer 3
